For some of these results: Potency and affinity values are given separately. The source made the active and inactive calls. Unless noted, the rule behind the calls is not given here.
Legend:
[1] = antimalarial activity against Dd2 strain (AID 2302;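 active = growth inhibition above 50% at the single 2 µM test dose, taken to imply half-maximal potency below 2 µM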;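 note: 0% = DMSO untreated growth and 100% = chloroquine plus artemisinin killed control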); conditions: P. falciparum Dd2 in RBCs, LDH growth readout, 72 h; at 2 µM; stronger effect = higher value
[2] = human hepatoma cell viability loss – ATP luminescence, cytotoxicity control for P. falciparum antimalarial project, primary screen (AID 2303;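 active = inhibition above 50%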;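 note: 0% = DMSO wells and 100% = digitonin-killed cells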); conditions: HepG2 viability, 24-48 h, at 10 µM, stronger effect = higher value
[3] = biological target: L-lactate dehydrogenase (Plasmodium falciparum (isolate CDC / Honduras)) (UniProt Q27743); assay: PfLDH activity inhibition – cell lysate, 3D7 strain, counter-screen for P. falciparum growth inhibition project (AID 2304);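 note: 0% = vehicle and 100% = reference inhibitor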; conditions: P. falciparum 3D7 crude extract, LDH APAD/NBT absorbance; at 2 µM; stronger effect = higher value
[4] = inhibition of 3D7 malaria parasite growth – strain 3D7 (AID 2306);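 note: 0% = DMSO wells and 100% = chloroquine plus artemisinin control wells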; conditions: P. falciparum 3D7 erythrocytic growth, LDH absorbance, 72 h; at 2 µM; stronger effect = higher value
[5] = biological target: Calcium-dependent protein kinase 1 (Plasmodium falciparum (isolate 3D7)) (UniProt P62344); assay: PfCDPK1 kinase inhibitors, biochemical, TCAMS library (AID 1159585; cut-off not given, nearly all actives have IC50 up to about 0.98 µM;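 note: inhibitors leave more ATP so luminescence rises with inhibition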); conditions: recombinant PfCDPK1, Kinase-Glo ATP depletion luminescence
[6] = biological target: Plasmodium falciparum protein kinase 6 (PK6, PF3D7_1337100) (UniProt Q8IDW1); assay: PfPK6 kinase inhibitors, biochemical, TCAMS library (AID 1159586); conditions: recombinant PfPK6, Kinase-Glo ATP depletion luminescence
[7] = biological target: Protein kinase 7 (PK7), Plasmodium falciparum 3D7 (PF3D7_0213400) (UniProt Q7YTF7); assay: inhibition of Plasmodium PK7 catalytic activity – biochemical, TCAMS antimalarial set, Kinase-Glo luminescence (AID 1159587); conditions: recombinant PfPK7, Kinase-Glo ATP depletion luminescence
[8] = biological target: Calcium-dependent protein kinase 4 (Plasmodium falciparum (isolate 3D7)) (UniProt Q8IBS5); assay: PfCDPK4 kinase inhibitors, biochemical, TCAMS library (AID 1159588; cut-off not given, nearly all actives have IC50 up to about 0.91 µM); conditions: recombinant PfCDPK4, Kinase-Glo ATP depletion luminescence
Chain of Calcium-dependent protein kinase 4 (Plasmodium falciparum (isolate 3D7)) (Q8IBS5 whole entry, looked up): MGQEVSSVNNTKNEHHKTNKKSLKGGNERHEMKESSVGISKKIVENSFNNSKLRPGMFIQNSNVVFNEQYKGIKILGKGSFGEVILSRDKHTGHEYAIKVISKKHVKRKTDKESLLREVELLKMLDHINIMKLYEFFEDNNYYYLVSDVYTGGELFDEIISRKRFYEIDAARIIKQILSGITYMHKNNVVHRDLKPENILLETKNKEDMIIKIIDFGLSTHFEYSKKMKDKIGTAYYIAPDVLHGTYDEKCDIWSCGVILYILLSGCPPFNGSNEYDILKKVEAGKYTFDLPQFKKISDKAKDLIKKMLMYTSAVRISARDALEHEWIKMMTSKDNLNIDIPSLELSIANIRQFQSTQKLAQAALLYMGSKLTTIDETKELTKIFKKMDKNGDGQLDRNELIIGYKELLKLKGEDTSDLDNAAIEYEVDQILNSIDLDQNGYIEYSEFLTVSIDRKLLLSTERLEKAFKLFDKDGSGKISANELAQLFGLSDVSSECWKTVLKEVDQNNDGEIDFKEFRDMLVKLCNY

Chain of Protein kinase 7 (PK7), Plasmodium falciparum 3D7 (PF3D7_0213400) (Q7YTF7 1-343): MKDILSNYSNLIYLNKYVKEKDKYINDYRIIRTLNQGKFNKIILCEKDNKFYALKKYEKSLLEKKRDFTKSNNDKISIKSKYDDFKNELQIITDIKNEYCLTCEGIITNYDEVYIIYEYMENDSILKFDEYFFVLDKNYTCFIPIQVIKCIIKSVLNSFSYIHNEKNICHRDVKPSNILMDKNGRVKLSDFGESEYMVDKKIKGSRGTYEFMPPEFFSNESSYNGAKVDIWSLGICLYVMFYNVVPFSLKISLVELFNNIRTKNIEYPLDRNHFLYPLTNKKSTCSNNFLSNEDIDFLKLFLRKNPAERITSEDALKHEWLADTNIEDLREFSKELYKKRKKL
Chain of Plasmodium falciparum protein kinase 6 (PK6, PF3D7_1337100) (Q8IDW1 1-305): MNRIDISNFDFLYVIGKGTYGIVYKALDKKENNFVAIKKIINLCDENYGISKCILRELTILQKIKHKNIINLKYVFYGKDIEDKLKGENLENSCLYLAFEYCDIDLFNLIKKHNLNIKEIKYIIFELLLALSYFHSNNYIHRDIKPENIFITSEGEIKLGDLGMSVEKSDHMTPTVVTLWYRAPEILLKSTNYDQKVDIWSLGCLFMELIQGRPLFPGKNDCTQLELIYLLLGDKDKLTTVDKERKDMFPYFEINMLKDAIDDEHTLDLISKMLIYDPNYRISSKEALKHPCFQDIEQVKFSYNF
Chain of L-lactate dehydrogenase (Plasmodium falciparum (isolate CDC / Honduras)) (Q27743 whole entry, looked up): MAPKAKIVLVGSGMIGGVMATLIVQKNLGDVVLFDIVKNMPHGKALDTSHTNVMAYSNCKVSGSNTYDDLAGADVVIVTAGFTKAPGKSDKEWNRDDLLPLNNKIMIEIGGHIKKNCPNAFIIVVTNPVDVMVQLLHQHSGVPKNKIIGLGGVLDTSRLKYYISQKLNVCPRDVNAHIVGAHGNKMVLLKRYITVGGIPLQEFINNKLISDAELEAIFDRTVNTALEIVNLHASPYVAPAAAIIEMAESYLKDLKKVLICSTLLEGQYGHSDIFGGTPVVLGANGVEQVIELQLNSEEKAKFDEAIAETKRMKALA
Chain of Calcium-dependent protein kinase 1 (Plasmodium falciparum (isolate 3D7)) (P62344 whole entry, looked up): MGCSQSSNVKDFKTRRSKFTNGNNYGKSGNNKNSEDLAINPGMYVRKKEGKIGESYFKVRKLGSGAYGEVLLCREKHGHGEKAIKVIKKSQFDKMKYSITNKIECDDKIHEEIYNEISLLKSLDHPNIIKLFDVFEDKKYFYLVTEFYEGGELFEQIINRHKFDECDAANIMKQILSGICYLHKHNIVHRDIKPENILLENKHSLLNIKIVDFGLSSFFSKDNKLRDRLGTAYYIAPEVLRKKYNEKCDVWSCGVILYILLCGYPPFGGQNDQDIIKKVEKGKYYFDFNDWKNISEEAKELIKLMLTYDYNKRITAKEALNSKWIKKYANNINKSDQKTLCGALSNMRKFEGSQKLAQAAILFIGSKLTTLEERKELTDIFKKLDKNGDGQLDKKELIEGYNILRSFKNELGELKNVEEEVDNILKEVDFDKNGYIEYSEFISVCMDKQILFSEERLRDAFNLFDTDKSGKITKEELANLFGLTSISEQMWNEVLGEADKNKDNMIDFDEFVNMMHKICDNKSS

CCCOc1ccc(OCCCON2C(N)=NC(N)=NC2(C)C)cc1
inactive: inhibition [3] 5% | outcome [5] | outcome [6] | outcome [7] | outcome [8]
active: growth inhibition [1] 94% | inhibition [2] 59% | growth inhibition [4] 96%

CCc1cn2c3c(cc(C(=O)N[C@@H](Cc4cccc(Cl)c4)[C@H](O)CNC4CCCCC4)cc13)N(C)S(=O)(=O)CC2
active: growth inhibition [1] 98% | growth inhibition [4] 97%
inactive: inhibition [2] 12% | inhibition [3] 2% | outcome [5] | outcome [6] | outcome [7] | outcome [8]

Cc1ccc(O)cc1Nc1ccnc2cc(-c3ccccc3)ccc12
active: growth inhibition [1] 99% | growth inhibition [4] 100%
inactive: inhibition [2] 45% | inhibition [3] -2% | outcome [5] | outcome [6] | outcome [7] | outcome [8]

Cc1nccn1Cc1cc(C(C)(C)C)c(O)c(C(C)(C)C)c1
inactive: growth inhibition [1] -4% | inhibition [2] 8% | inhibition [3] -5% | outcome [5] | outcome [6] | outcome [7] | outcome [8]
active: growth inhibition [4] 99%

O=C(C=Cc1ccccc1)Nc1ccc(C#CC=Cc2ccc(NC(=O)C=Cc3ccccc3)cc2)cc1
inactive: growth inhibition [1] 3% | inhibition [2] 26% | inhibition [3] 1% | outcome [5] | outcome [6] | outcome [7] | outcome [8]
active: growth inhibition [4] 100%

CC(C)CCN1CCC(Oc2cccc(NC(=O)c3ccc(C(F)(F)F)cc3)c2)CC1
inactive: growth inhibition [1] 6% | inhibition [2] 39% | inhibition [3] -2% | outcome [5] | outcome [6] | outcome [7] | outcome [8]
active: growth inhibition [4] 98%

CCNc1cc(C(=O)N[C@@H](Cc2ccccc2)[C@H](O)CNCCC(C)c2ccccc2)cc(N2CCCC2=O)c1 (stereo not given in full)
inactive: inhibition [2] 0% | inhibition [3] 3% | outcome [5] | outcome [6] | outcome [7] | outcome [8]
active: growth inhibition [1] 95% | growth inhibition [4] 99%

CN1CCN(CCCN(Cc2ccc(-c3cccc(CNC4CCCC4)c3)cc2)C(=O)Nc2ccccc2)CC1
inactive: inhibition [2] 28% | inhibition [3] -3% | outcome [5] | outcome [6] | outcome [7] | outcome [8]
active: growth inhibition [1] 76% | growth inhibition [4] 92%

COc1cc(C(=O)NCCCN2CCN(c3cc(Cl)ccc3OC)CC2)ccc1-c1nc2cc(Cl)c(Cl)cc2[nH]1
inactive: inhibition [2] 12% | inhibition [3] -3% | outcome [5] | outcome [6] | outcome [7] | outcome [8]
active: growth inhibition [1] 99% | growth inhibition [4] 102%

CCc1c[nH]c2c(N3CCCS3(=O)=O)cc(C(=O)N[C@@H](Cc3ccccc3)[C@H](O)CNC(C)(C)CCCC(C)C)cc12
active: growth inhibition [1] 98% | growth inhibition [4] 96%
inactive: inhibition [2] 13% | inhibition [3] -2% | outcome [5] | outcome [6] | outcome [7] | outcome [8]

COc1ccccc1NC(=O)Nc1ccc(-c2cccc(-c3nc4ccccc4[nH]3)c2)cc1
inactive: growth inhibition [1] 25% | inhibition [2] 42% | inhibition [3] 0% | outcome [5] | outcome [6] | outcome [7] | outcome [8]
active: growth inhibition [4] 101%

Oc1c(CN2CCCC(C(F)(F)F)C2)cc(Cl)c2ccccc12 (stereo not given)
inactive: inhibition [2] 23% | inhibition [3] 4% | outcome [5] | outcome [6] | outcome [7] | outcome [8]
active: growth inhibition [1] 53% | growth inhibition [4] 94%

Cc1cc(Nc2ccncc2)n2nc(C)c(-c3ccccc3Cl)c2n1
inactive: inhibition [2] 2% | inhibition [3] 4% | outcome [5] | outcome [6] | outcome [7] | outcome [8]
active: growth inhibition [1] 93% | growth inhibition [4] 99%

O=C(Nc1ccc(Cl)cc1)c1cccc2[nH]c(C(F)(F)F)nc12
inactive: inhibition [3] -6% | outcome [5] | outcome [6] | outcome [7] | outcome [8]
active: growth inhibition [1] 98% | inhibition [2] 84% | growth inhibition [4] 93%

O=C(Nc1ccc(Cn2ncc(N3CCCNCC3)c(Cl)c2=O)cc1)Nc1cccc(C(F)(F)F)c1
inactive: growth inhibition [1] 30% | inhibition [2] 20% | inhibition [3] 0% | outcome [5] | outcome [6] | outcome [7] | outcome [8]
active: growth inhibition [4] 101%

Cc1[nH]c(C)c(-c2ccc(C(=O)c3ccc(Cl)cc3)cc2)c(=O)c1Cl
active: growth inhibition [1] 95% | growth inhibition [4] 98%
inactive: inhibition [2] -1% | inhibition [3] 4% | outcome [5] | outcome [6] | outcome [7] | outcome [8]

Brc1cc(CNCCCNc2nc3ccccc3[nH]2)sc1Br
active: growth inhibition [4] 100%
inactive: growth inhibition [1] 21% | inhibition [2] 10% | inhibition [3] 8% | outcome [5] | outcome [6] | outcome [7] | outcome [8]

CC(C)(Oc1ccc(Cl)cc1)C(=O)NCCC1CCN(CCCCCNC(=O)/C=C/c2ccc(Cl)c(Cl)c2)CC1
active: inhibition [2] 73% | growth inhibition [4] 87%
inactive: growth inhibition [1] 37% | inhibition [3] -1% | outcome [5] | outcome [6] | outcome [7] | outcome [8]

CN1CCC(N2CCC(Oc3cccc(C(=O)NCCCC4CCCC4)c3)CC2)CC1
active: growth inhibition [4] 101%
inactive: growth inhibition [1] 48% | inhibition [2] 41% | inhibition [3] -3% | outcome [5] | outcome [6] | outcome [7] | outcome [8]

CCN(CC)C(=O)c1cnc(-c2ccccc2)nc1Oc1cccc(Cl)c1
inactive: growth inhibition [1] 40% | inhibition [2] -7% | inhibition [3] -3% | outcome [5] | outcome [6] | outcome [7] | outcome [8]
active: growth inhibition [4] 92%
